In the library only some 6.5% were active in any assay of this set; here they are far more common.
FMDV antiviral: High Throughput Screening for Foot and Mouth Disease Virus Antivirals. FMDV antiviral cell-based qHTS. Potency, µM (titrated, usually from 57.9 µM), for the others: at the top dose activity change, negative = inhibition, most hits filed as inhibitors. 1.2% of 410,000 active. AID 1159524, 2015; calls by dose curve; tested in HEK293T cells; also: read-out not given here; potency is read from the fitted curve at half-maximal effect; nearly all actives have a fitted effect of over 45% in size
Vaccinia Venus: qHTS for Stage-Specific Inhibitors of Vaccinia Orthopoxvirus: Venus Reporter Primary qHTS; Vaccinia virus Venus reporter expression, fluorescence; Potency, µM (titrated, usually from 36.5 µM), without a hit: top-dose activity change, negative = inhibition, actives largely listed as inhibitors; 0.46% of 330,000 active; AID 720580, 2013; calls by dose curve; tested in A549 cells; also: potency is read from the fitted curve at half-maximal effect; nearly all actives have a fitted effect of over 30% in size
MARV entry inh: qHTS for inhibitors of binding or entry into cells for Marburg Virus; Marburg virus pseudotyped entry inhibition, cell reporter; Potency, µM (titrated, usually from 37.8 µM), inactives show at the highest dose activity change, negative = inhibition, hits mostly inhibitors; 1.8% of 300,000 active; AID 540276, 2011; calls by dose curve; tested in HEK293 cells; also: potency is read from the fitted curve at half-maximal effect
Lassa entry inh: qHTS for Inhibitors of binding or entry into cells for Lassa Virus; Lassa virus pseudotype entry inhibition, cell reporter; Potency, µM (titrated, usually from 37.9 µM), inactives show top-dose activity change, negative = inhibition, hits mostly inhibitors; 1.2% of 300,000 active; AID 540256, 2011; calls by dose curve; tested in HEK293 cells; also: potency is read from the fitted curve at half-maximal effect; nearly all actives have a fitted effect of over 50% in size
VACV mCherry inh: qHTS for Stage-Specific Inhibitors of Vaccinia Orthopoxvirus: mCherry Reporter Primary qHTS | Vaccinia virus mCherry reporter infection, fluorescence | Potency, µM (top dose mostly 36.5 µM), inactives show top-dose activity change, negative = inhibition, actives largely listed as inhibitors | 0.63% of 310,000 active | AID 720579, 2013; calls by dose curve; tested in A549 cells; also: potency is read from the fitted curve at half-maximal effect; nearly all actives have a fitted effect of over 35% in size
HCMV antiviral: qHTS Assay for inhibitors of the human cytomegalovirus (HCMV). AID 1259415, 2018. activity change, negative = inhibition, % at 57.5 µM. HFF cells, HCMV-luciferase reporter, 72 h; hits give low values. 4.5% of 410,000 active; in the data active = activity change below about -60%; inconclusive = no clear call, values can overlap the other calls; inactive = above about -39%
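Cell-based, HFFs, 1000 cells/well, 16 h 37C; cpds in DMSO + HCMV-luc, MOI 1 PFU/cell; 72 h 37C; OneGlo luminescence after 5 min RT; norm. to buffer vs Salinomycin 10uM.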
Starred values were filed as active, the others as inactive; i = inactive; ? = inconclusive; nt = not tested or not shown; [ ] = dose if it differs, or a comment. % is scaled to controls: 0 for no effect and ±100 for the full control effect.

SMILES	FMDV antiviral	Vaccinia Venus	MARV entry inh	Lassa entry inh	VACV mCherry inh	HCMV antiviral
Cn1ccc2c(N3c4ccccc4CCc4ccccc43)cc3c(c21)C1CCC3C1 (configuration not stated)	-25.8%	-14.9%	nt	-1.1%[46.1 µM]	-9.4%	-93.4*
Fc1ccc(C(NCCc2ccc(Cl)cc2)c2nnc(-c3ccccc3Cl)o2)cc1 (configuration not stated)	2.1%	-4.9%	?	-23.7%[46.1 µM]	-2.6%	12.0
Cc1sc(-c2cc3ccccc3oc2=O)nc1-c1ccc(Cl)cc1	-3.1%	11.0%	nt	12.7%[46.1 µM]	-0.4%	6.6
O=C(CSc1nnc(CNC(=O)C23CC4CC(CC(C4)C2)C3)n1-c1ccc(F)cc1)Nc1ccc(F)cc1	0.0%	-25.2%	?	-18.1%	-9.2%	-20.3
CC(C)Cn1c(N)c(C(=O)CSc2nc3ncc(Cl)cc3[nH]2)c(=O)n(C)c1=O	15.8µM*	-8.1%	?	?	i	-14.0
Nc1nc(Cl)cc(N2CCCC2)n1	-10.1%	-4.0%	7.9%[46.1 µM]	nt	-9.7%	131.1
CCc1ccccc1NC(=O)c1nnn(CC(=O)Nc2c(C)cc(C)cc2C)c1N	17.9%	8.9%	-6.8%[46.1 µM]	-10.7%[46.1 µM]	2.3%	-14.1
Cc1cc(Cl)ccc1OCC(=O)NC1CCCC1	nt	-21.0%	?	-5.7%	-27.2%	-74.4*
c1ccc2c(c1)CCN(c1ncnc3c1[nH]c1ccccc13)C2	11.2µM*	nt	?	?	nt	-66.2*
Cc1ccc(CN2C(=O)C(O)(CC(=O)c3ccc(C)cc3)c3ccccc32)cc1 (configuration not stated)	-13.6%	-4.3%	-0.1%[46.1 µM]	?	-11.1%	?
COC(=O)/C=C1/SC(=NC(=O)c2ccc(OC)cc2)NC1=O	-9.9%	nt	nt	nt	nt	-15.4
CC(C)(C)c1ccc(S(=O)(=O)Nc2ccc(Cc3ccncc3)cc2)cc1	0.7%	-28.0%	?	10µM*	-28.3%	?
CCOC(=O)CC(=O)CSc1nc2ccsc2c(=O)n1Cc1ccccc1	-9.5%	-11.7%	nt	-1.2%[46.1 µM]	-16.1%	-19.8
Cc1cc(-c2cc(NC(=O)Cc3c[nH]c4ccccc34)ccc2N(C)c2cccnc2)ccc1F	nt	nt	nt	nt	nt	-37.4
CC(=O)OC[C@H]1O[C@H](CC=NO[C@H](C)c2cn([C@@H]3COC[C@@H]3O)nn2)C=C[C@@H]1OC(C)=O	nt	nt	-12.4%[14.2 µM]	nt	nt	nt
COC(=O)CC1=CO[C@@H](O)[C@@H]2C(CO)=CC[C@@H]12	nt	nt	15.9%[14.2 µM]	nt	nt	nt
CC(C)c1ccc(NC(=O)c2ccc(F)c(S(=O)(=O)N3CCc4ccccc43)c2)cc1	?	-26.0%	nt	?	-3.4%	-9.5
COc1ccc(C(=O)N/N=C(\C)c2ccccn2)cc1OC	?	?	6.31µM*	5.62µM*	2.24µM*	-111.6*
CCO[C@@H]1C[C@@]1(C=C[C@@H](C)[C@H](OC)c1ccccc1Br)C(=O)OC	nt	nt	-13.6%[14.2 µM]	nt	nt	nt
Oc1ccc(C[C@@H]2CNCCN2CCC23CC4CC(CC(C4)C2)C3)cc1	?	-26.3%	nt	nt	-10.9%	-87.0*
COc1ccccc1-c1c(C)nn2c(-c3ccccc3)cc(C)nc12	?	?	?	?	-11.9%	-68.1*
Cc1ccc(C(=O)C(c2ccccc2)N2Cc3ccccc3C2=N)cc1 (configuration not stated)	31.6µM*	?	?	?	-25.1%	nt
COC(=O)[C@]12C[C@H](CC(=O)N3CCC(c4ccccc4)CC3)C(=O)N(Cc3ccc4c(c3)OCO4)C1=C[C@H](C(C)(C)C)O[C@@H]2C	nt	nt	nt	nt	nt	25.3
CNC(=S)N/N=C/C1=CCC2CC1C2(C)C (configuration not stated)	0.5%	-12.2%	2.6%	1.3µM*	-30.0%	64.1
CCOc1ccc(CCNC(=O)c2oc(=O)c3ccccc3c2-c2ccc(C)cc2)cc1OCC	-18.1%	-0.7%	1.7%[46.1 µM]	?	-3.2%	9.2
CCN1CCCC1CNC(=O)c1csc2c1CCCC2 (configuration not stated)	nt	?	23.1µM*	-14.0%	i	52.6
C/C(=N\NC(=S)NCCc1ccccc1)c1ccc(C)cc1	-9.0%	-12.5%	16.4µM*	?	-12.8%	27.0
CCOc1ccc(NC(=O)C2CCN(S(=O)(=O)c3ccc4c(c3)oc(=O)n4C)CC2)cc1	-1.1%	2.7%	9.7%[46.1 µM]	21.7%[46.1 µM]	6.6%	6.6
O=C(Nc1ccccc1Br)c1cnn2c1NC(=C1CC1)C=C2C(F)F	nt	-21.0%	nt	nt	-5.1%	nt

From PubChem BioAssay
